The values that follow come from PubChem BioAssay (EPA / NIEHS).

Assay [1] deals with Retinoic acid receptor RXR-alpha (Homo sapiens) (UniProt P19793). Briefly: OT_NURR1_NURR1RXRa_1440: Odyssey Thera (OT) 24-hour HEK293T Protein Complementation Assay for Nurr1/retinoid X receptor (RXR) (AID 2283386). The procedure, abridged:
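Fluorescence PCA read-out; HEK293T; 24 h post-dose; bait/prey fused to reporter fragments; gain-of-signal fit vs DMSO negative control.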

In assay [2] the target is Peroxisome proliferator-activated receptor gamma (Homo sapiens) (UniProt P37231). In words: OT_PPARg_PPARgSRC1_0480: Odyssey Thera (OT) 8-hour Protein-Complementation Assay for Peroxisome Proliferator-activated Receptor Gamma / SRC-1 Co-activator (AID 2283387). In short, it runs like this:
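Read-out: 488 nm N/C fluorescence ratio from complemented Venus YFP fragments, ≥350 cells per image, gain-of-signal fitted against DMSO baseline. Fusions of PPARg/SRC-1 with IFP1/IFP2 expressed transiently in HEK293T; compounds applied 8 h.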

For assay [3] the target is unchanged. Briefly: OT_PPARg_PPARgSRC1_1440: Odyssey Thera (OT) 24-hour Protein-Complementation Assay for Peroxisome Proliferator-activated Receptor Gamma/ SRC-1 Co-activator (AID 2283388). In short, it runs like this: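 HEK293T transiently transfected with PPARg/SRC-1 split-Venus YFP fusions 48 h before dosing, then treated 24 h at 37C. Fixed cells imaged; nuclear/cytoplasmic 488 nm fluorescence ratio, gain of signal versus DMSO.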

A short description of assay [4]: CEETOX_H295R_11DCORT: CeeTox H295R High-throughput Steroidogenesis Assay for 11-Deoxycortisol (11DCORT) (AID 2283432; active = hit-call score of the fitted dose curve at least 0.9, where 1 is the maximum; inactive = score below 0.9;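 also: 11-deoxycortisol secreted into the medium measured by LC-MS/MS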). As to conditions: actives raise or lower the signal. In short, it runs like this: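 H295R cells; 10 uM forskolin prestim 48 h; compound in 0.1% DMSO 48 h; media extracted with MTBE; 11-deoxycortisol by LC-MS/MS, 7-point standard curve; gain/loss vs DMSO baseline; viability by MTT in same wells.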

Assay [5] can be described thus: CEETOX_H295R_OHPREG: CeeTox H295R High-throughput Steroidogenesis Assay for OH-Pregnenolone (OHPREG) (AID 2283434; active = hit-call score of the fitted dose curve at least 0.9, where 1 is the maximum; inactive = score below 0.9). The note with it: actives raise or lower the signal. The procedure, abridged: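 H295R, 10 uM forskolin pre-stim 48 h; test chemical 48 h, 0.1% DMSO final. MTBE extraction, reverse-phase C18 HPLC-ESI+ MS/MS of medium. Gain/loss vs DMSO; viability by MTT in same wells.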

The nature of assay [6]: CEETOX_H295R_OHPROG: CeeTox H295R High-throughput Steroidogenesis Assay for OH-Progesterone (OHPROG) (AID 2283435; active = hit-call score of the fitted dose curve at least 0.9, where 1 is the maximum; inactive = score below 0.9;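 as to AC50: 17alpha-hydroxyprogesterone secreted into medium measured by HPLC-MS/MS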). The note with it: actives raise or lower the signal. The procedure, abridged:
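HPLC-MS/MS quantification of 17alpha-hydroxyprogesterone secreted by H295R cells after 48 h chemical exposure, following 48 h 10 uM forskolin prestimulation. Gain or loss of signal fitted relative to DMSO. Viability checked by MTT in the same wells.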

Assay [7] can be described thus: CEETOX_H295R_ANDR: CeeTox H295R High-throughput Steroidogenesis Assay for Androstenedione (ANDR) (AID 2283436; active = hit-call score of the fitted dose curve at least 0.9, where 1 is the maximum; inactive = score below 0.9;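 also: human H295R adrenal cells exposed for 48 h with androstenedione measured in medium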). As to conditions: actives raise or lower the signal. In short, it runs like this: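 48 h chemical exposure, H295R cells, DMEM/F12 + ITS+ and Nu-Serum. Medium androstenedione: MTBE extraction, C18 reverse-phase HPLC, ESI+ MS/MS. Fit bidirectional vs DMSO; MTT viability in same wells.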

The nature of assay [8]: CEETOX_H295R_CORTIC: CeeTox H295R High-throughput Steroidogenesis Assay for Corticosterone (CORTIC) (AID 2283437; active = hit-call score of the fitted dose curve at least 0.9, where 1 is the maximum; inactive = score below 0.9;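 also: corticosterone secreted into medium quantified by mass spectrometry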). The note with it: actives raise or lower the signal. In short, it runs like this:
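48 h forskolin (10 uM) prestim, then 48 h chemical exposure, final DMSO 0.1%. Readout: corticosterone in medium by LC-MS/MS after MTBE extraction. Gain/loss fit vs DMSO; MTT viability in same wells.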

A short description of assay [9]: CEETOX_H295R_CORTISOL: CeeTox H295R High-throughput Steroidogenesis Assay for Cortisol (AID 2283438; active = hit-call score of the fitted dose curve at least 0.9, where 1 is the maximum; inactive = score below 0.9;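 also: cortisol secreted into medium quantified by LC-MS/MS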). As to conditions: actives raise or lower the signal. The procedure, abridged: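 Read-out: cortisol in culture medium by reverse-phase C18 HPLC with ESI-positive tandem MS, after MTBE liquid-liquid extraction. Cells: human adrenal H295R, forskolin-primed (10 uM, 48 h) before 48 h chemical exposure in 0.1% DMSO.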

Assay [10] in a line: CEETOX_H295R_DOC: CeeTox H295R High-throughput Steroidogenesis Assay for DOC (AID 2283439; active = hit-call score of the fitted dose curve at least 0.9, where 1 is the maximum; inactive = score below 0.9). As to conditions: actives raise or lower the signal. The procedure, abridged: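 Human adrenocortical H295R cells, passages up to 10, received 10 uM forskolin for 48 h before chemical addition. After another 48 h exposure in 0.1% DMSO, secreted DOC was measured by LC-MS/MS, with gain or loss fitted against DMSO controls.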

Several values for one entry are separate records, joined by “and”; a condition that tells them apart may be missing. Equal values may be shown once. Records with an inconclusive call do not appear. More than one record can exist for a structure, and the calls need not agree. Activity calls are given as the source filed them. The calls were made as follows, unless noted: active = hit-call score of the fitted dose curve at least 0.9, where 1 is the maximum; inconclusive = response in the unintended direction; inactive = score below 0.9.

Usually AC50 stands for the concentration giving half of the maximal activity seen.

Chain of Peroxisome proliferator-activated receptor gamma (Homo sapiens) (P37231 whole entry, looked up, the tested form may be a part): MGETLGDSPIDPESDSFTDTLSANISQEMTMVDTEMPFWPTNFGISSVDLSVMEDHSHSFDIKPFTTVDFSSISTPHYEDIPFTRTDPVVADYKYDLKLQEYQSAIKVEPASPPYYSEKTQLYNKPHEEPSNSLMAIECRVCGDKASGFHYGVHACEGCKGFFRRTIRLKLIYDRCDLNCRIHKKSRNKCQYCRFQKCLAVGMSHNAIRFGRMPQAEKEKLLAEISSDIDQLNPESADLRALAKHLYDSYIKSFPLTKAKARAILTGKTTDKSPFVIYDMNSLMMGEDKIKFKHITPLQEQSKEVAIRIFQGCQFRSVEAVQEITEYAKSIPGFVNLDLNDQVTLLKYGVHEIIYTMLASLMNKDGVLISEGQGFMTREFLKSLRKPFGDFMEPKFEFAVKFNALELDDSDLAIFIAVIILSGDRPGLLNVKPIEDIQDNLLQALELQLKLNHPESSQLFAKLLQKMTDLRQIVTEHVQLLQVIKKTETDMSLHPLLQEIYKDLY
Chain of Retinoic acid receptor RXR-alpha (Homo sapiens) (P19793 whole entry, looked up, the tested form may be a part): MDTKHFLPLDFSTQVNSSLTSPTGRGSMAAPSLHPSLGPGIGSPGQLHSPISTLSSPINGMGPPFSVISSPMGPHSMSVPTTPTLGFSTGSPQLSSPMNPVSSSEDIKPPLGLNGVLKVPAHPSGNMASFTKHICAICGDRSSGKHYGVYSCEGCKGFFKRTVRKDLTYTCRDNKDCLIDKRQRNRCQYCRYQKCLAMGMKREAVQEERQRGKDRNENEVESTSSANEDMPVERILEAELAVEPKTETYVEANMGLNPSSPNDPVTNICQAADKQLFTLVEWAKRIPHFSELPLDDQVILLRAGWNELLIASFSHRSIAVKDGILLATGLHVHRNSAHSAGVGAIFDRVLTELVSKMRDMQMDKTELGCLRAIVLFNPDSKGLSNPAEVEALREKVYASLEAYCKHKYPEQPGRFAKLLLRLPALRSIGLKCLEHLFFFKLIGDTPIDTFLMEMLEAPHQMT

For `COc1cc(OC)nc(NC(=O)NS(=O)(=O)c2ncccc2C(=O)N(C)C)n1`, the compound was called inactive in [1], in [2] and in assay [3].
As for `CC(C)(C)CC(C)(C)c1ccc(O)cc1`, the AC50 in [1] was 11.2 µM (active).
Consider `c1cc[c]([Hg][c]2ccccc2)cc1`, for which the results for the AC50 in assay [1] and in [3] were 63.4 µM (active) and 50 µM (active), respectively. The outcome in [2] was inactive.
Consider `Clc1ccc(C2(Cn3cncn3)CC(Br)CO2)c(Cl)c1` (stereo not given), for which the outcome in assay [1], in assay [2] and in assay [3] was inactive.
Turning to `CCC1(c2ccc(N)cc2)CCC(=O)NC1=O` (stereo not given), the compound was called inactive in assay [1], in assay [2] and in [3].
On to `COC(=O)c1sccc1S(=O)(=O)NC(=O)Nc1nc(C)nc(OC)n1`, for which the compound was classed as inactive in assay [1], in assay [2] and in assay [3].
For the compound `CC(C)(C)c1cc(O)ccc1O`, the outcome in [1], in [2] and in [3] was inactive.
Consider `CCOP(=S)(OCC)Oc1nc(Cl)c(Cl)cc1Cl`, for which the AC50 in assay [1] is 85.3 µM (active); in assay [4], 94.9 µM (active); in assay [5], 80.5 µM (active); in assay [7] it was 60.7 µM (active); in assay [9] it was 81.6 µM (active). Moreover, the compound was classed as inactive in assay [1], in assay [2], in assay [3], in [6], in assay [8] and in assay [10].
Take `O=c1[nH]c(=O)[nH]c(=O)[nH]1`: the call in assay [1], in assay [2] and in [3] was inactive.
Turning to `ClCC(Cl)CCl`, in assay [1], the outcome was inactive.
For `Clc1ccc(COC(Cn2ccnc2)c2ccc(Cl)cc2Cl)cc1` (stereo not given), in assay [1], the AC50 is 11.6 µM (active). Moreover, the call in assay [2] and in assay [3] was inactive.
For the compound `CN(C)N=O`, the compound was called inactive in [1], in assay [2] and in [3].
In the case of `Cn1sc(Cl)cc1=O`, the compound was classed as inactive in assay [1], in [2] and in [3].
On to `O=C(O)C(F)(F)C(F)(F)C(F)(F)C(F)(F)C(F)(F)C(F)(F)C(F)(F)C(F)(F)C(F)(F)C(F)(F)F`, for which the outcome in assay [1], in assay [2] and in [3] was inactive.
As for `C=C(C)C#N`, the result in assay [1] was inactive.
For `CCC(=O)C(CC(C)N(C)C)(c1ccccc1)c1ccccc1` (stereo not given), the call in [1], in assay [2] and in assay [3] was inactive.
Consider `CCCCCCCCc1ccc(O)cc1`, for which the AC50 in assay [1] is 57.4 µM (active). Further, the result in assay [1], in assay [2] and in assay [3] was inactive.
As to `COc1cc(-c2ccc(N)c(OC)c2)ccc1N`, the AC50 was 67.1 µM (active) and 41.3 µM (active) and 50 µM (active) in [1]; 82.6 µM (active) in assay [5]; 1.9 µM (active) in assay [6]. In addition, the compound was called inactive in [1], in assay [2], in assay [3], in assay [5] and in [6].
Take `COc1ccc(C=O)cc1OC`: the compound was classed as inactive in [1], in assay [2] and in assay [3].
On to `O=C/C=C/c1ccccc1`, for which the compound was classed as inactive in assay [1], in assay [2] and in assay [3].
As to `CNC`, the compound was called inactive in assay [1], in assay [2] and in [3].
In the case of `Cc1ccccc1N`, in assay [1], the compound was classed as inactive.
For `Cl/C=C/Cl`, the result in [1] was inactive.
Regarding `O=C1CCCN1`, the compound was classed as inactive in assay [1] and in assay [2].
`CCOC(=O)Nc1cccc(OC(=O)Nc2ccccc2)c1`: the outcome in [1], in assay [2] and in assay [3] was inactive.
For `N#CN=C(N)N`, the call in [1], in [2] and in assay [3] was inactive.
Consider `CC(C#N)CCC#N` (stereo not given), for which the call in [1], in [2] and in assay [3] was inactive.
Turning to `C[C@]12CCC(=O)C[C@@H]1CC[C@@H]1[C@@H]2CC[C@]2(C)[C@@H](O)CC[C@@H]12`, the values for the AC50 in [1] and in [5] were 40.3 µM (active) and 0.0791 µM (active), respectively. Further, the compound was called inactive in [1], in assay [2], in assay [3] and in assay [6].
Consider `CC(=O)[O][Hg][c]1ccccc1`, for which the AC50 in [1] was 0.266 µM (active). Also, the call in assay [2] and in assay [3] was inactive.
Consider `CC(=O)c1cc(C(C)(C)C)cc2c1CCC2(C)C`, for which the AC50 in [1] is 86.9 µM (active). In addition, the result in [2] and in [3] was inactive.
For the compound `CCC(C)(C)c1ccc(O)c(C(C)(C)CC)c1`, the compound was classed as inactive in [2] and in assay [3].
As for `OCC(O)CCl` (stereo not given), the result in assay [1], in assay [2] and in [3] was inactive.
Turning to `CC1(C)Cc2cccc(O)c2O1`, the call in [2] and in assay [3] was inactive.
With `Clc1nc(Cl)nc(Cl)n1`, the compound was called inactive in [1] and in assay [3].
